PubChem BioAssay AID624296 (National Center for Advancing Translational Sciences (NCATS), 2012)
Out of some 350,000 compounds screened, about 9,900 (2.8%) were called active. About 15% were inconclusive and are not listed. Many of the other results were omitted from the sample, so actives are more common in it than they were. A number with no mark means an inactive call. The call rests on the fitted dose curve; in most records, active means well fitted activation curve with a large enough effect; inconclusive means small, poorly fitted or top-dose-only effect; inactive means no such curve, though single readings can be large or run the other way.

assay: A quantitative high throughput screen for small molecules that induce DNA re-replication in MCF 10a normal breast cells.; further: nearly all actives have a fitted effect of over 50% in size; on activity, positive = re-replication: % of control where 0% means no effect; details: MCF 10A DNA re-replication, Hoechst nuclear intensity, 48 h; series mostly up to 46.1 µM; activity, positive = re-replication: at the top concentration
Description: H Molecular Libraries Probe Production Network [MLPCN]
NIH Chemical Genomics Center [NCGC]
Assay Provider: Melvin DePamphilis, NICHD, NIH
Eukaryotic cells normally restrict genome duplication to once per cell division. When this process is aberrant, DNA re-replication occurs when cells reinitiate DNA replication before the first round of replication is complete. DNA re-replication induces the DNA damage response, arrests cell proliferation, and triggers apoptosis. The cell cycle components cyclin A, Cdt-1, Cdc6 and geminin are critical regulators of this process and their misregulation results in DNA re-replication in normal and cancer cells. To identify compounds that induce re-replication in normal cells, an image-based assay was used to measure DNA content of nuclei, as detected by the fluorescent DNA binding dye, Hoechst. Cell nuclei were imaged by a fluorescence scanning plate imager and compounds that induce DNA re-replication were identified by the increase of nuclei with elevated fluorescence intensity
For screening, 250 cells in 5 uL/well were dispensed into black clear 1536-well plates (Aurora) using a solenoid-based dispenser. Following transfer of 23 nL compound or DMSO vehicle by a pin tool, the plates were incubated 48 hr at 37 C and 5% CO2. After addition of 1 uL/well Hoescht stain, the plates were incubated 40 min at 37 C, 5% CO2 and total intensity of fluorescent objects (nuclei) were enumerated by an Acumen Explorer Ex3 (TTP LabTech) fluorescence scanning plate imager (405 nm excitation, 500-530 nm emission).
Keywords: NIH Roadmap, MLPCN, MLI, MLSMR, qHTS, NCGC, DNA replication, cancer
Potency means the concentration at half of the fitted maximal effect.

Row | Compound | activity, positive = re-replication | Potency
1 | Cc1ccc(NC(=O)CCNC(=O)c2ccc([N+](=O)[O-])cc2)cc1S(=O)(=O)N1CCOCC1 | 13.8% | 
2 | Cc1ccccc1OCC(O)CN1CCN(c2ccccn2)CC1 (centres undefined) | 0.536% | 
3 | CCC(CO)Oc1cc(NC(=O)c2ccc(Cl)cc2)c2ncn(C(C)C)c2c1 (centres undefined) | 0.301% | 
4 | CCOc1ccccc1N(CC(=O)Nc1ccccc1C(=O)OC)S(C)(=O)=O | -1.3% | 
5 | Cc1oc2c(c1C(=O)N1CCOCC1)C(=O)c1ccccc1C2=O |  | 16.4 µM (active)
6 | C=CCSc1nc2ccccc2[nH]1 | 10.6% | 
7 | CN(C)C(=O)CCc1ccc2c3c([nH]c2c1)[C@]1(CCC2CCCC2)[C@@H](C(=O)N2CCOCC2)C[C@H](CC(=O)NCc2ccco2)C(=O)N1CC3 | 0.547% | 
8 | COc1ccc(CNC(=O)CN2C(=O)c3ccccc3S2(=O)=O)cc1 | -2.69% | 
9 | O=C(Cc1nn[nH]n1)NCCC1=CCCCC1 | 0.509% | 
10 | Cc1cccc(N(CC(=O)N=Nc2c(O)[nH]c3ccccc23)S(C)(=O)=O)c1C | 11.1% | 
11 | O=C(Nc1ccccc1)Oc1cccc2cccnc12 |  | 4.11 µM (active)
12 | CN(Cc1ccc(CNC[C@H]2O[C@@H](n3cnc4c(N)ncnc43)[C@H](O)[C@@H]2O)o1)S(C)(=O)=O | -3.25% | 
13 | NC(=O)C1(Nc2ccc([N+](=O)[O-])cc2)CCCC1 | -29.5% | 
14 | CN(CC(=O)Nc1ccc(OC(F)F)cc1)S(=O)(=O)/C=C/c1ccccc1 | -0.819% | 
15 | CN(C)CCCNC(=O)/C=C/c1ccc(OCc2c(F)cccc2Cl)cc1 |  | 23.1 µM (active)
16 | CCN1CCN(CCNC(=O)c2ccc3c(c2)NC(=O)/C(=C\c2ccc(OC)c(OC)c2)S3)CC1 | 1.79% | 
17 | Nc1cc2c(cc1Br)-c1ccc(F)cc1C2=O | 4.09% | 
18 | COc1ccc(-c2nc(CS(=O)CC(=O)NCc3ccccn3)c(C)o2)cc1 (centres undefined) | -0.718% | 
19 | COc1cccc(CNC(=O)CN2C(=O)NC(Cc3ccccc3)(c3ccccc3)C2=O)c1 (centres undefined) | -0.149% | 
20 | CSc1ccc(Cl)c(C(=O)OCC(=O)N2CCNC2=O)c1 | -3.13% | 
21 | COc1cc(/C=C(\C#N)c2nc3ccccc3[nH]2)ccc1O | 19.5% | 
22 | CC1CCCCC1NC(=O)NC(=O)COC(=O)C1=NN(c2ccccc2)C(=O)CC1 (centres undefined) | 3.38% | 
23 | CC(=O)NCC(=O)NC1CCCc2c1cnn2-c1ccccc1F (centres undefined) | -1.44% | 
24 | O=C(COC(=O)COc1cccc(F)c1)NCC1CCCCC1 | 4.24% | 
25 | Cc1nnc(NC(=O)c2ccc3nccnc3c2)s1 | -2.69% | 

Row | Compound | activity, positive = re-replication | Potency
26 | O=c1ccc(S(=O)(=O)N2CCCC2)cn1Cc1nc(-c2ccccc2)no1 | 6.01% | 
27 | NC(=O)C1CCN(C(=O)c2cc(S(=O)(=O)N3CCN(c4ccccc4)CC3)ccc2Cl)CC1 | 1.92% | 
28 | CC(OC(=O)Cc1ccc(F)cc1)C(=O)N1CCc2ccccc21 (centres undefined) | 3.1% | 
29 | COc1ccc(Nc2oc(-c3ccccc3Cl)nc2C#N)cc1 |  | 2.59 µM (active)
30 | COc1ccc(-c2ccc3c(c2)C2CC3CCN2CCC#N)cc1 (centres undefined) | 1.97% | 
31 | CC(=O)Nc1ccc(S(=O)(=O)Nc2ccc(N3CCCCC3)cc2)cc1 | -20.7% | 
32 | C=CCOC(=O)C1=C(C)NC(SCC(=O)OCC)=C(C#N)C1c1ccc(C)cc1 (centres undefined) | -0.999% | 
33 | O=C(Nc1ccccc1F)c1ccc(S(=O)(=O)N2CCCCCC2)cc1 | 6.55% | 
34 | C=CC[C@@H](CC(=O)N[C@@H](CO)Cc1ccccc1)C(=O)NCCOC(=O)[C@@H](CC=C)CC(=O)OC(C)(C)C | -4.23% | 
35 | Cc1ccc(C(=O)N/C(=C\c2cn(C)c3ccccc23)C(=O)N2CCN(C)CC2)cc1 | 0.634% | 
36 | CN1CCN(CC(O)COCc2ccc3c(c2)OCO3)CC1 (centres undefined) |  | 20.6 µM (active)
37 | CC1CCCCN1CC(=O)NCc1ccc2c(c1)OCO2 (centres undefined) | -9.34% | 
38 | O=C1C=C(NS(=O)(=O)c2ccccc2)C(=O)c2ccccc21 | 7.8% | 
39 | COC(=O)c1c(NC(=O)c2cccs2)sc2c1CCCC2 | 6.88% | 
40 | O=C(O)c1ccc(N/N=C/c2cn(-c3ccccc3)nc2-c2cccs2)cc1 |  | 23.1 µM (active)
41 | CCOCCn1[nH]c2ccccc2c1=O | 13.8% | 
42 | CC1CCCCC12NC(=O)N(CC(=O)N1CCN(c3ccccc3)CC1)C2=O (centres undefined) | 0.565% | 
43 | Cc1ccc(-c2nn(-c3ccccc3)cc2C(=O)Nc2cccc(S(=O)(=O)N3CCOCC3)c2)cc1 | 1.34% | 
44 | N#Cc1c(/N=C/N2CCCC2)oc(-c2ccccc2)c1-c1ccccc1 |  | 9.2 µM (active)
45 | O=C(NN=C1CCC(=NNC(=O)c2cccnc2)CC1)c1cccnc1 |  | 0.58 µM (active)
46 | CC1C(C)N(C(=O)CCl)c2ccccc2N1C(=O)CCl (centres undefined) |  | 7.31 µM (active)
47 | O=C(N[C@@H](Cc1ccccc1)C(=O)OCc1ccccc1)c1nc[nH]c1C(=O)N[C@@H](Cc1ccccc1)C(=O)OCc1ccccc1 | 16.7% | 
48 | O=C(N[C@@H](Cc1ccccc1)C(=O)OCc1ccccc1)c1nc[nH]c1C(=O)NC1CCNCC1 | 0.257% | 
49 | COc1cccc(CC(=O)Nc2ccc(-c3csc(C)n3)cc2)c1 |  | 9.2 µM (active)
50 | Cc1ccc(S(=O)(=O)N2CCN(c3ncnc4ccccc34)CC2)cc1 | 5.96% | 

Row | Compound | activity, positive = re-replication | Potency
51 | Cc1ccc(-c2cc(=O)c3ccc(Cl)cc3[nH]2)cc1 | -6.12% | 
52 | CCOC(=O)CSc1nnc(NC(=O)c2cccc(S(=O)(=O)N3CCCC3)c2)s1 | 1.71% | 
53 | CCOc1ccc(-c2cc(C(=O)N/N=C/c3ccc(O)cc3)c3ccccc3n2)cc1 |  | 2.06 µM (active)
54 | COc1ccccc1-c1nc(C#N)c(N2CCC(C(N)=O)CC2)o1 | 1.76% | 
55 | CCCCCCC(=O)Nc1nc(C)c(-c2csc(Nc3cc(Cl)ccc3OC)n2)s1 | 11.8% | 
56 | O=C(N[C@@H](Cc1c[nH]c2ccccc12)C(=O)O)OCC1c2ccccc2-c2ccccc21 | 10.8% | 
57 | CCCCOC(=O)Cn1c(=N)n(CCN(CC)CC)c2ccccc21 | -8.39% | 
58 | COc1ccc(C2=NN(C(=O)CCC(=O)O)C(c3cccs3)C2)cc1OC (centres undefined) | -6.26% | 
59 | Cc1cccc(-c2nc3ccccc3c(=O)n2NC(=O)Cc2ccc(Cl)cc2)c1 | 11.1% | 
60 | CC(C)C[C@H]1CN([C@@H](CC(C)C)CN2CCC[C@@H]2CN2C(=O)C(=O)NC[C@@H]2Cc2ccccc2)C(=O)C(=O)N1CCc1ccccc1 | 17.4% | 
61 | Cc1cccc(Nc2nnc(SCC(=O)c3c(N)n(C4CC4)c(=O)[nH]c3=O)s2)c1C | 3.57% | 
62 | CN(C(=O)CSc1nnc(-c2ccc3c(c2)OCO3)o1)C1CCS(=O)(=O)C1 (centres undefined) | -9.07% | 
63 | COc1ccc(C2=NOC(C(=O)NCc3ccco3)C2)cc1OC (centres undefined) |  | 4.61 µM (active)
64 | CC(C)Sc1nnc([C@H](Cc2ccccc2)NC(=O)OC(C)(C)C)o1 | -5.09% | 
65 | OCC[C@H]1C[C@@H](O)[C@H](O)[C@]2(OCCCc3ccccc32)O1 | 7.29% | 
66 | CC(C)(CNC(=O)c1ccc(Cl)c(S(=O)(=O)N2CCc3ccccc3C2)c1)N1CCOCC1 |  | 5.8 µM (active)
67 | Cc1[nH][nH]c(=O)c1N=Nc1ccccc1 | 1.74% | 
68 | COc1cc(NC(=O)COC(=O)c2cc(S(=O)(=O)N3CCOCC3)ccc2F)cc(OC)c1 | 3.72% | 
69 | CS(=O)(=O)N(CC(O)Cn1c2ccccc2c2ccccc21)c1cccc2ccccc12 (centres undefined) |  | 16.4 µM (active)
70 | Cc1ccc(S(=O)(=O)CCC(=O)OCC(=O)N(C)Cc2ccccc2)cc1 | 3.44% | 
71 | O=C(NCc1ccccc1)C1=C[C@@H](c2ccccc2)C[C@@H](OCCCCO)O1 |  | 16.4 µM (active)
72 | Cc1ccc(NC(=O)NC2CCCCC2)cc1S(=O)(=O)N1CCOCC1 | 0.463% | 
73 | Cc1cc(C)n2nc(C(=O)Nc3cccc(S(=O)(=O)N4CCOCC4)c3)nc2n1 | -16.6% | 
74 | Cn1cc(C2OC(=O)c3ccccc32)c2ccccc21 (centres undefined) | 74.6% | 
75 | CCCc1nc2c(c(=O)c3ccccc3n2C)c(=O)n1C1CCCCCC1 |  | 14.6 µM (active)

Row | Compound | activity, positive = re-replication | Potency
76 | CCC(=O)Nc1ccc2nc(C)n(Cc3ccccc3Cl)c(=O)c2c1 | -0.14% | 
77 | CC(C)(C)Cc1nnc(NC(=O)c2cc(-c3ccccc3)nc3ccccc23)s1 | 19.2% | 
78 | O=C(NCc1ccccc1CN1CCCC1)c1cccc(S(=O)(=O)Nc2ccc(F)cc2)c1 | 15.9% | 
79 | Cc1ccc(N2C(=O)N3[C@@H]4c5ccccc5OC[C@@H]4[C@@H](c4ccccc4)[C@@]3(C)C2=O)cc1 | 4.75% | 
80 | O=C(c1cnccn1)N1CCN(S(=O)(=O)c2cccc(Cl)c2)CC1 | -0.0694% | 
81 | CCOC(=O)c1ccc(NC(=O)C2CC(=O)N(c3ccc4c(c3)OCCO4)C2)cc1 (centres undefined) | -0.605% | 
82 | COc1cc(C(=O)Nc2oc(-c3ccccc3)c(-c3ccccc3)c2C#N)cc(OC)c1OC | 12.2% | 
83 | Cc1ccsc1C(=O)NNC(=O)COc1ccc(Br)cc1 | 2.39% | 
84 | COc1ccccc1N1CC(C(=O)NCCN2C(=O)S/C(=C\c3cccnc3)C2=O)CC1=O (centres undefined) | -5.48% | 
85 | COc1ccc(N2CCN(C(CNS(=O)(=O)c3ccc(C)cc3)c3ccccc3)CC2)cc1 (centres undefined) | 2.78% | 
86 | CC(=O)c1ccc(OCCCC(=O)Nc2ccc(C)c(S(=O)(=O)N3CCOCC3)c2)cc1 | 6.11% | 
87 | COc1cc(NC(=O)c2cncc(-c3ccc(C#N)cc3)c2)cc(C(=O)Nc2cccc(C(F)(F)F)c2)c1 |  | 13 µM (active)
88 | CC1CC(=NNC(=O)C2COc3ccccc3O2)CC(C)(C)C1 (centres undefined) | -1.88% | 
89 | Cc1ccc(C(=O)CN2C(=O)NC3(CCOc4ccccc43)C2=O)s1 (centres undefined) | -9.64% | 
90 | Cc1cccc(C)c1NC(=O)C(c1ccccc1)N1CC(=O)Nc2ccccc21 (centres undefined) | 0.962% | 
91 | CC(CNC(=O)Cn1cnc2c(OCc3ccccc3)ncnc21)c1ccccc1 (centres undefined) | 14.7% | 
92 | FC(F)(F)c1ccc(-c2cccc3c2C2CC3CCN2Cc2ccccc2)cc1 (centres undefined) | 2.26% | 
93 | CCOc1cc(C2C(C(=O)OC)=CN(C3CCCC3)C=C2C(=O)OC)cc(Br)c1O | 25.1% | 
94 | CC(=O)Nc1ccc(NC(=O)C(C)OC(=O)c2ccccc2C(=O)c2ccc(Cl)c([N+](=O)[O-])c2)cc1 (centres undefined) |  | 16.4 µM (active)
95 | CCOC(=O)C1CCN(C(=O)c2cccc(S(=O)(=O)N(CC)c3ccccc3)c2)CC1 | 3.93% | 
96 | O=C(O)/C=C/c1cn(Cc2ccccc2)nc1-c1cccs1 | -1.37% | 
97 | O=C(CN1C(=O)NC2(CCCCCC2)C1=O)Nc1ccc([N+](=O)[O-])cc1 | 2.08% | 
98 | CCOc1ccc(OCC)c(NC(=O)CCS(=O)(=O)c2ccc(C)cc2)c1 | -9.05% | 
99 | O=C(/C=C/c1ccco1)NC(=S)N1CCCCC1 | -8.74% | 
